# Measured values as given in the supplement of paper PMC8728848.
# The sample as a whole holds a higher share of the strongest signals than the screen did.
# How the values were obtained:
# Experiment in all cases: glycan array binding signal (z-score within array); higher = stronger binding
# Conditions in all cases: glycan notation: IUPAC condensed, linker removed; mutation: D229G
# [1] = biological target: Fuc(a1-2)Gal(b1-3)GlcNAc(b1-2)Man(a1-3)[Fuc(a1-2)Gal(b1-3)GlcNAc(b1-2)Man(a1-6)]Man(b1-4)GlcNAc(b1-4)GlcNAc
# Method in brief: (§1)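 Negative Z-scores can be read as non-binding. The Z-score is calculated within each array and then averaged across arrays of one protein sequence at different concentrations or buffers and across linkers. Arrays, 3228 in all, were curated from the Consortium for Functional Glycomics database and kept only where the protein sequence was available.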
# [2] = biological target: Fuc(a1-2)Gal(b1-3)GlcNAc(b1-3)GalNAc
# Method in brief: as §1
# [3] = biological target: Fuc(a1-2)Gal(b1-3)GlcNAc(b1-3)[Gal(b1-4)GlcNAc(b1-6)]Gal(b1-4)Glc
# Method in brief: as §1
# [4] = biological target: Fuc(a1-2)Gal(b1-4)GlcNAc
# Method in brief: as §1
# [5] = biological target: Fuc(a1-2)Gal(b1-4)GlcNAc(b1-3)Gal(b1-4)GlcNAc(b1-3)Gal(b1-4)GlcNAc
# Method in brief: as §1
# [6] = biological target: Fuc(a1-2)Gal(b1-4)[Fuc(a1-3)]GlcNAc(b1-3)Gal(b1-4)[Fuc(a1-3)]GlcNAc
# Method in brief: as §1
# [7] = biological target: Fuc(a1-2)Gal3S(b1-4)GlcNAc
# Method in brief: as §1
# [8] = biological target: Fuc(a1-2)Gal6S(b1-4)Glc
# Method in brief: as §1
# [9] = biological target: Fuc(a1-2)[Gal(a1-3)]Gal(b1-3)GlcNAc(b1-2)Man(a1-3)[Fuc(a1-2)[Gal(a1-3)]Gal(b1-3)GlcNAc(b1-2)Man(a1-6)]Man(b1-4)GlcNAc(b1-4)GlcNAc
# Method in brief: as §1
# [10] = biological target: Fuc(a1-2)[Gal(a1-3)]Gal(b1-3)GlcNAc(b1-6)GalNAc
# Method in brief: as §1
# [11] = biological target: Fuc(a1-2)[Gal(a1-3)]Gal(b1-4)GlcNAc(b1-2)Man(a1-3)[Fuc(a1-2)[Gal(a1-3)]Gal(b1-4)GlcNAc(b1-2)Man(a1-6)]Man(b1-4)GlcNAc(b1-4)GlcNAc
# Method in brief: as §1
# [12] = biological target: Fuc(a1-2)[Gal(a1-3)]Gal(b1-4)GlcNAc(b1-6)GalNAc
# Method in brief: as §1
# [13] = biological target: Fuc(a1-2)[Gal(a1-3)]Gal(b1-4)[Fuc(a1-3)]GlcNAc(b1-3)GalNAc
# Method in brief: as §1
# [14] = biological target: Fuc(a1-2)[GalNAc(a1-3)]Gal(b1-4)GlcNAc(b1-2)Man
# Method in brief: as §1
# [15] = biological target: Fuc(a1-2)[GalNAc(a1-3)]Gal(b1-4)GlcNAc(b1-3)[Fuc(a1-2)[GalNAc(a1-3)]Gal(b1-4)GlcNAc(b1-6)]GalNAc
# Method in brief: as §1
# [16] = biological target: Fuc(a1-2)[GalNAc(a1-3)]Gal(b1-4)[Fuc(a1-3)]GlcNAc(b1-3)GalNAc
# Method in brief: as §1
# [17] = biological target: Fuc(a1-3)[Gal(b1-4)]GlcNAc(b1-3)Gal(b1-4)[Fuc(a1-3)]GlcNAc(b1-3)Gal(b1-4)[Fuc(a1-3)]GlcNAc
# Method in brief: as §1
# [18] = biological target: Fuc(a1-3)[Gal3S(b1-4)]GlcNAc6S
# Method in brief: as §1
# [19] = biological target: Gal(a1-3)Gal(b1-3)GlcNAc
# Method in brief: as §1
# [20] = biological target: Gal(a1-3)Gal(b1-3)GlcNAc(b1-2)Man(a1-3)[Gal(a1-3)Gal(b1-3)GlcNAc(b1-2)Man(a1-6)]Man(b1-4)GlcNAc(b1-4)GlcNAc
# Method in brief: as §1
# [21] = biological target: Gal(b1-2)Gal
# Method in brief: as §1
# [22] = biological target: Gal(b1-3)Gal
# Method in brief: as §1
# [23] = biological target: Gal(b1-3)GlcNAc(b1-3)Gal(b1-4)GlcNAc(b1-3)Gal(b1-4)GlcNAc(b1-2)[Gal(b1-3)GlcNAc(b1-3)Gal(b1-4)GlcNAc(b1-3)Gal(b1-4)GlcNAc(b1-6)]Man(a1-6)[Gal(b1-3)GlcNAc(b1-3)Gal(b1-4)GlcNAc(b1-3)Gal(b1-4)GlcNAc(b1-2)Man(a1-3)]Man(b1-4)GlcNAc(b1-4)[Fuc(a1-6)]GlcNAc
# Method in brief: as §1
# [24] = biological target: Gal(b1-3)GlcNAc6S
# Method in brief: as §1
# [25] = biological target: Gal(b1-3)[Fuc(a1-4)]GlcNAc(b1-2)Man(a1-3)[Gal(b1-3)[Fuc(a1-4)]GlcNAc(b1-2)Man(a1-6)]Man(b1-4)GlcNAc(b1-4)[Fuc(a1-6)]GlcNAc
# Method in brief: as §1
# [26] = biological target: Gal(b1-4)GlcNAc(b1-2)[Gal(b1-4)GlcNAc(b1-4)]Man(a1-3)[Gal(b1-4)GlcNAc(b1-2)Man(a1-6)]Man(b1-4)GlcNAc(b1-4)GlcNAc
# Method in brief: as §1
# [27] = biological target: Gal(b1-4)GlcNAc(b1-2)[Gal(b1-4)GlcNAc(b1-4)]Man(a1-3)[GlcNAc(b1-4)][Gal(b1-4)GlcNAc(b1-2)Man(a1-6)]Man(b1-4)GlcNAc(b1-4)GlcNAc
# Method in brief: as §1
# [28] = biological target: Gal(b1-4)GlcNAc(b1-3)Gal(b1-3)GalNAc
# Method in brief: as §1
# [29] = biological target: Gal(b1-4)GlcNAc(b1-3)Gal(b1-4)GlcNAc(b1-2)Man(a1-3)[Gal(b1-4)GlcNAc(b1-3)Gal(b1-4)GlcNAc(b1-2)Man(a1-6)]Man(b1-4)GlcNAc(b1-4)[Fuc(a1-6)]GlcNAc
# Method in brief: as §1
# [30] = biological target: Gal(b1-4)GlcNAc(b1-3)Gal(b1-4)GlcNAc(b1-3)Gal(b1-4)GlcNAc(b1-3)Gal(b1-4)GlcNAc(b1-3)Gal(b1-4)GlcNAc(b1-2)[Gal(b1-4)GlcNAc(b1-3)Gal(b1-4)GlcNAc(b1-3)Gal(b1-4)GlcNAc(b1-3)Gal(b1-4)GlcNAc(b1-3)Gal(b1-4)GlcNAc(b1-6)]Man(a1-6)[Gal(b1-4)GlcNAc(b1-3)Gal(b1-4)GlcNAc(b1-3)Gal(b1-4)GlcNAc(b1-3)Gal(b1-4)GlcNAc(b1-3)Gal(b1-4)GlcNAc(b1-2)Man(a1-3)]Man(b1-4)GlcNAc(b1-4)[Fuc(a1-6)]GlcNAc
# Method in brief: as §1
# [31] = biological target: Gal(b1-4)GlcNAc(b1-3)Gal(b1-4)GlcNAc(b1-3)[Gal(b1-4)GlcNAc(b1-3)Gal(b1-4)GlcNAc(b1-6)]GalNAc
# Method in brief: as §1
binder,measurement,setting,value
"Epa1-NP-mutant-D229G (Candida glabrata), Q6VBJ0 (protein) MILNPALFLNKCVCIYTTLILLLLTNGGYATSSNDISLASKDPTTFPLGCSPDITTPKKGLSMELYSYDFRKKGSYPCWDAAYLDPNYPRTGYKSHRLLAKVDGVTGNINFYYHATKGCTPQLGHLPASYNYPKPLTMTNFTMLLYGYFRPKVTGFHTFTISADDLLFVNFGAGNAFDCCRRDSSADHFGNYQAYAIWGSKTAKDELTVHLDAGVYYPIRLFYNNREYGGALSFTFKTESNENTVSDFSEYFFSLDDTEEGCPGLISYDSSCASVKTSKIIGIDYHTETPNENLVPITKTIYHLGIPCTGTTTTPLCGSGFYDPLANKCVTINTSSTSSVTKTTSHTTSKEVSFHSSISSQKTLIPKSIPSPYGPIKSQSIPTEMETSSEISSSEYAFSDVISTPSHSPYTKKHSSLNSSSYTSTVIHSLTSYSISQGIFSTSLSEQNITSKSSTDKFSTATSMSNNITQSSIIISQFSTNNENYTTTSMHTSSDKISTETLNNSISTTTSILFSNSSTILKNNTTIISSDKDTHYHPVNPTIVCSTNKTEIICASITQPSISNSNNHWSSSVLKFNSTTVRSTLPSSAGSNETSINVPFSSSTESNTSTSSTSTSNSKMVRSTLPSSAGSNETSISVPFSSSTESNTSTSSTSTSNSKMVRSTLPSSAGSNETSINVPFSSSTESNTSTSSTSTSNSKTVRSTPFSSAGIIMTSLSQRNNKSASSYASSNSKCYNTADSCRKVHSTPSYLLTSSYTSEGVDYDCSLVSTKLKINDTNCVNNKHTTKSCLKTSVTTTIPTLEIKTARKSSSNTIGLHSYPTSSPNKSISSAPIIGYISSFKTIKTASPSYQTSDLTTITTITSLNNPGSTAVENTHESNDKSRKTSSNDISSKHSVIKETKDAVESSNKSHQTNTLKCSSIIIASSSHNSYESLGGTTLTLTLSKVYSPQNNDTLPFLEISEVNPSRTVLPESSKMMQYLTSTEERNKTARNTIATNIVSISTFHFEGEGNAIRMGYTQLLLMLIGIIVMNIGT",glycan array binding signal (z-score),[1],1.63
same,glycan array binding signal (z-score),[2],0.514
same,glycan array binding signal (z-score),[3],1
same,glycan array binding signal (z-score),[4],0.427
same,glycan array binding signal (z-score),[5],-0.455
same,glycan array binding signal (z-score),[6],-1.5
same,glycan array binding signal (z-score),[7],1.12
same,glycan array binding signal (z-score),[8],-0.521
same,glycan array binding signal (z-score),[9],0.17
same,glycan array binding signal (z-score),[10],0.093
same,glycan array binding signal (z-score),[11],2.01
same,glycan array binding signal (z-score),[12],-0.039
same,glycan array binding signal (z-score),[13],2.93
same,glycan array binding signal (z-score),[14],-0.751
same,glycan array binding signal (z-score),[15],0.092
same,glycan array binding signal (z-score),[16],-0.531
same,glycan array binding signal (z-score),[17],-0.559
same,glycan array binding signal (z-score),[18],2.08
same,glycan array binding signal (z-score),[19],-0.137
same,glycan array binding signal (z-score),[20],3.6
same,glycan array binding signal (z-score),[21],-1.18
same,glycan array binding signal (z-score),[22],-0.801
same,glycan array binding signal (z-score),[23],2.48
same,glycan array binding signal (z-score),[24],1.23
same,glycan array binding signal (z-score),[25],2.15
same,glycan array binding signal (z-score),[26],-1.41
same,glycan array binding signal (z-score),[27],-0.683
same,glycan array binding signal (z-score),[28],0.068
same,glycan array binding signal (z-score),[29],0.671
same,glycan array binding signal (z-score),[30],2.8
same,glycan array binding signal (z-score),[31],2.55
